{
  "source": "PubChem BioAssay AID2283162",
  "about": "(EPA ToxCast)",
  "note": "Records with an inconclusive call do not appear. The source made the active and inactive calls. The calls were made as follows: active = hit-call score of the fitted dose curve at least 0.9, where 1 is the maximum; inconclusive = response in the unintended direction; inactive = score below 0.9.",
  "data": [
    {"target": "human Insulin-like Growth Factor 1 Receptor (IGF1R), IGF1R (gene 3480) (UniProt P08069)", "sequence (P08069 whole entry, looked up)": "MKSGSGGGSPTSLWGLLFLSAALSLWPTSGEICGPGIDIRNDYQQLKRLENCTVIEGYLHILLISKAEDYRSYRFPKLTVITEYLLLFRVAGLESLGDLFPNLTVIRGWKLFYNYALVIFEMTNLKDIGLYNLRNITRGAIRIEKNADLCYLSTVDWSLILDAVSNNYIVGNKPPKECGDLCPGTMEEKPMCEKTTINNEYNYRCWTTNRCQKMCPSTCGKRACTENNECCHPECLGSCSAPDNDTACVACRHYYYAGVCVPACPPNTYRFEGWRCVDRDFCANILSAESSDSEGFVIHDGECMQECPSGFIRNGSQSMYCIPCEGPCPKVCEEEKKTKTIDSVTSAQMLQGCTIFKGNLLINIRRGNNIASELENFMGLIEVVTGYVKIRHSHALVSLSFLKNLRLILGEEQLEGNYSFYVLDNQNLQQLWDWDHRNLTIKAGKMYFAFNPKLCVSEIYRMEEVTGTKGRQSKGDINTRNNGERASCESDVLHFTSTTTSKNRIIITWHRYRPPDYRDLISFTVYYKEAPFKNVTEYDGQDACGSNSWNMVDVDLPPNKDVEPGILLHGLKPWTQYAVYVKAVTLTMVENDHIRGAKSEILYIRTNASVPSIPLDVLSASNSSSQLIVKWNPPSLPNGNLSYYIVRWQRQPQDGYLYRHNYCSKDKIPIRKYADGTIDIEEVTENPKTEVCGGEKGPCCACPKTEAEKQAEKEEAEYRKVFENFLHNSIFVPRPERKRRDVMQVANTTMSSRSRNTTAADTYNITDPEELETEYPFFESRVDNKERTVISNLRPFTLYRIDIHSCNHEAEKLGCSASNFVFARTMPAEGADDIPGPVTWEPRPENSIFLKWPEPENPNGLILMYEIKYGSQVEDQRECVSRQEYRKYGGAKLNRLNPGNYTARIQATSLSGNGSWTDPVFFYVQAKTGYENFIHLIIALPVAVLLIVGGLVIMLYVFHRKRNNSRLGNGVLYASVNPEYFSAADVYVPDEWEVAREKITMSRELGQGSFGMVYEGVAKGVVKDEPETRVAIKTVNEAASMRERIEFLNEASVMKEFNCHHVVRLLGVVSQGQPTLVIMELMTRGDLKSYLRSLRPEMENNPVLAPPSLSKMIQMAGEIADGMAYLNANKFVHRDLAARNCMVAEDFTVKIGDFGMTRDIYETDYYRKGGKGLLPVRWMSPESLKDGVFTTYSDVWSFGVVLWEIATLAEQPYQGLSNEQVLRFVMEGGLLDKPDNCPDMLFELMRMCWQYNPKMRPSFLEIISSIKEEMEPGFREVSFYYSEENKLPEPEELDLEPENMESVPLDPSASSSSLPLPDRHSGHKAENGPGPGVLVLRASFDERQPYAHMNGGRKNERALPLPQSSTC", "assay": "NVS_ENZ_hIGF1R: NovaScreen (NVS) Enzymatic Assay for human Insulin-like Growth Factor 1 Receptor (IGF1R)", "method": "NVS_ENZ_hIGF1R is a biochemical, single-readout assay that uses extracted gene-proteins in a cell-free assay. Measurements were taken 1 hour after chemical dosing in a 384-well plate.NVS_ENZ_hIGF1R is one of one assay component(s) measured or calculated from the NVS_ENZ_hIGF1R assay. It is designed to make measurements of enzyme activity, a form of enzyme reporter, as detected with fluorescence intensity signals by Fluorescence and electrophoretic mobility shift technology.Data from the assay component NVS_ENZ_hIGF1R was analyzed into 1 assay endpoint. This assay endpoint, NVS_ENZ_hIGF1R, was analyzed in the positive analysis fitting direction relative to DMSO as the negative control and baseline of activity. Using a type of enzyme reporter, loss-of-signal activity can be used to understand changes in the enzymatic activity as they relate to the gene IGF1R. Furthermore, this assay endpoint can be referred to as a primary readout, because this assay has produced multiple assay endpoints where this one serves a enzymatic activity function. To generalize the intended target to other relatable targets, this assay endpoint is annotated to the kinase intended target family, where the subfamily is receptor tyrosine kinase.\nBinding assays used specific radioligands (tritiated, iodinated) with non-radioactive competitive displacement ligands in agonist or antagonist protocols (as indicated) and various reference compounds and inhibitors to titrate specific binding to receptors and transporters. Most enzyme assays (CYPs, kinases, phosphatases, proteases, HDACs) used recombinant protein and specific substrates (fluorescence mostly, some colorimetric and radioactive) and inhibitors, followed by a biochemical separation of substrate and product. All assays for the biochemical HTS were initially run in duplicate at a single concentration (10 uM for CYP450 assays and 25 uM for all others). Assay-chemical combinations meeting a pre-defined threshold (e.g., 30% inhibition and other criteria defined below) were then run in singleton concentration-response format with maximum concentration of 20 uM for CYPs and 50 uM for all others. Each assay was run with positive and negative controls, and concurrent controls on every plate. The follow-up (secondary) screen tested active chemical-pairs in concentration series, as well as a few additional assays not tested in the primary screen, some selected negative inactives, and several cases re-run in the concentration series for confirmatory purposes.", "values": [
      {"compound": "c1ccc(C(O[C@@H]2CCCN(CCc3ccc4c(c3)OCO4)C2)c2ccccc2)cc1", "outcome": "inactive"},
      {"compound": "CN(C)C(=O)NC1(c2ccccc2)CCN(CCC[C@]2(c3ccc(Cl)c(Cl)c3)CCCN(C(=O)c3ccccc3)C2)CC1", "outcome": "inactive"},
      {"compound": "O=C(O)CC(O)(CC(=O)O)C(=O)O", "AC50": "5.18 µM (active)"},
      {"compound": "CCCCCCCC/C=C\\CCCCCCCC(=O)OC[C@@H](O)[C@H]1OC[C@H](O)[C@H]1O", "outcome": "inactive"},
      {"compound": "CC(C)c1cccc(C(C)C)c1NC(=O)NS(=O)(=O)c1cc(C(C)(C)O)co1", "outcome": "inactive"},
      {"compound": "CCCCc1ccc2c(n1)[C@@H](c1ccc(OC)cc1C[C@H](C)C(=O)O)[C@H](C(=O)O)[C@H]2c1ccc2c(c1)OCO2", "outcome": "inactive"},
      {"compound": "COc1cc(C(=O)NC2CCN(C)CC2)ccc1Nc1ncc2c(n1)N(C1CCCC1)CC(F)(F)C(=O)N2C", "AC50": "23.2 µM (active)"}
    ]}
  ]
}
